# Results as given in the supplement of paper PMC6555819.
# Legend:
# Test in all cases: PBM binding z-score (relative to random genomic background probes); higher = stronger binding; sequences stand for … in GC…GCGATTGACAGCGTAGAATGAAGG
# [1] = system: FXR:RXRa (NR concentration 270 nM, RXRa partner concentration 90 nM)
# How it was run: (§1)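 Custom Agilent 4×180K protein-binding microarrays carried double-stranded probes, each with a 34-nt variable region. These regions held direct-repeat seeds, single-nucleotide variants, half-site ablations and random human genomic background sequences. Ligand-free nuclear receptor dimers were incubated on the arrays for 1 h, antibodies against each partner (one per run) detected binding, and scanned fluorescence was regression-normalized. Binding z-scores take the random background probes as reference.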
# [2] = system: LXRa:RXRa (NR concentration 270 nM, RXRa partner concentration 90 nM)
# How it was run: as §1
# [3] = system: LXRa homodimer (NR concentration 270 nM)
# How it was run: as §1
# [4] = system: LXRb:RXRa (NR concentration 270 nM, RXRa partner concentration 90 nM)
# How it was run: as §1
# [5] = system: LXRb homodimer (NR concentration 270 nM)
# How it was run: as §1
# [6] = system: PPARa:RXRa (NR concentration 270 nM, RXRa partner concentration 90 nM)
# How it was run: as §1
# [7] = system: PPARg:RXRa (NR concentration 180 nM, RXRa partner concentration 90 nM)
# How it was run: as §1
# [8] = system: PPARg:RXRa 270nM:90nM, anti-RXR (NR concentration 270 nM, RXRa partner concentration 90 nM)
# How it was run: as §1
# [9] = system: PPARg:RXRa 30nM:10nM, anti-RXR (NR concentration 30 nM, RXRa partner concentration 10 nM)
# How it was run: as §1
# [10] = system: PPARg:RXRa 90nM:30nM, anti-RXR (NR concentration 90 nM, RXRa partner concentration 30 nM)
# How it was run: as §1
Sequence,PBM binding z-score [1],PBM binding z-score [2],PBM binding z-score [3],PBM binding z-score [4],PBM binding z-score [5],PBM binding z-score [6],PBM binding z-score [7],PBM binding z-score [8],PBM binding z-score [9],PBM binding z-score [10]
TAGCCTAGGTCAGATCGGGCGAGTATACGCTATA,1.73,1.03,-0.449,0.569,-0.387,1.58,0.654,1.08,-0.174,0.958
CGTCCAAGGTCAGAGAGGTCATTGAATGCCGAGT,6.84,6.1,6.22,5.74,0.491,6.01,4.47,5.05,1.68,3.33
ATCAAAAGGTCGAAGGTGAGTATACCCACCCGAA,5.02,4,0.531,2.87,0.821,5.02,5.28,5.42,3.17,4.75
CCTAGTTGGGCAGGAGGTCACACACCGGATATGA,2.73,2.97,1.41,2.79,-0.389,3.7,3.31,4.01,1.77,3.33
ATCGAAAGGTCGAAGGTGAGTCTACCCACCCGAA,4.39,3.59,-0.0971,2.87,0.861,4.78,4.36,5.19,2.51,4.21
CCTTACGGGTCAGGGTTATAGCACGGGTGGTACG,3.45,2.22,-0.256,1.95,-0.0988,3.9,2.72,3.18,0.621,1.96
CGTCAAAGCTCAACTAAGGTAACGTAAAGCACGC,0.16,-0.241,-0.0906,-0.093,-0.32,-0.0617,0.335,-0.241,-0.2,-0.494
CTCGAAAGGTCGGTTGAGGTGACTATACGGATAA,3.63,1.84,-0.14,1.58,0.0463,2.63,0.621,1.11,0.252,0.639
ATATGTAGGTTAGGGTCATTCAAAAAGTAGGGAA,4.97,4.06,1.57,4.59,1.42,5.83,7.96,7.02,4.85,6.73
TCTCGGATGACACGAAAGGTCAGAGCTCGACATC,2.84,3.68,2.02,3.4,0.368,3.8,1.38,2.75,2.83,2.72
CGAACTAGGTCAAACGACAGTGAAAGGCGACGTA,4.81,2.87,0.0143,2.12,0.102,5.14,8.27,6.9,5.2,7.3
CGAACTAGTTCACCAGGACAGTGAAGAGGTTGGA,0.244,0.23,-0.131,-0.137,-0.531,0.836,0.543,0.354,-0.289,-0.0706
CGAACTAGGTCAAAGGACCGTGAAAGGCGACGTA,3.56,2.39,0.0544,1.48,-0.478,4.99,8.12,6.9,5.98,7.29
TAGCCTAGCTCATTCAGGGGCCAGTATAGAAAGC,-0.836,-1,-1.16,-0.368,-0.132,-1.13,-0.0519,-0.988,-0.46,-0.823
GGAACGGGGGCAAGTTGATAGCAGAGTTTGATGG,3.27,2.87,0.913,4.45,7.1,4.02,3.2,4.52,2.09,3.58
CGAACTAGGTTACCAGGACAGTGAAGAGGTTGGA,-0.174,-0.0635,-0.296,-0.238,-0.499,2.53,3.94,3.65,0.924,2.52
TCTCGGAGGACACGAAACGTCAGAGCTCGACATC,0.138,-0.218,-0.617,-0.347,-0.872,-0.13,0.395,0.915,2.04,1.4
AGTCAAAGTTCATCTAGGTATCGTAAGATATGCT,6.52,5.79,5.29,3.63,2.09,4.52,6.38,5.82,3.16,5.19
TAGCCTAGGTCACGGGCCAGTATACCACGCGAAC,5.68,4.12,0.223,3.33,-0.137,5.41,5.67,4.7,1.91,3.23
GATACAGGGTCAACTAGAGGCCAGAGTATGGAAA,7.52,5.21,0.703,4.77,0.877,6.2,6.7,5.69,2.72,4.61
CGAACTAGGTCACCAGGAGAGTGAAGAGGTTGGA,3.86,2.33,-0.171,1.33,-0.287,4.87,8.26,6.73,4.58,6.24
TTACCAAGGTGACCTGAGGTCGTTGATCCAACTC,3.01,5.21,3.22,3.72,-0.159,3.47,1.7,2.13,0.705,1.34
CGAACTAGGTCACCAGGTCAGTGAAGAGGTTGGA,4.69,3.38,0.525,2.7,-0.48,5.78,9.48,7.31,5.4,7.06
CGAACTAGGTCACCAGGACAGTCAAGAGGTTGGA,4.17,2.7,0.267,1.86,-0.431,5.16,8.84,6.8,4.63,6.37
CGAACTGGGTCAAAGGACAGTGAAAGGCGACGTA,3.03,1.55,-0.452,1.37,-0.785,5.23,10.1,8.57,7.98,9.33
